# In PubChem BioAssay (EPA / NIEHS):
# A structure can be active in one record and inactive in another. Calls of active or inactive are those of the source. Rule for the calls: active = hit-call score of the fitted dose curve at least 0.9, where 1 is the maximum; inactive = score below 0.9.
# Experiments:
# [1] = read-out: Tissue plasminogen activator (tPA), PLAT (gene 5327); test: BSK_BE3C_tPA: BioMAP Diversity Plus: BE3C Assay for Tissue plasminogen activator (tPA) Biomarker Activity (AID 2283041); conditions: primary human bronchial epithelial cells; actives raise or lower the signal;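 for outcome: tPA level quantified by ELISA one day after compound addition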
# How it was run: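 Human primary bronchial epithelial cells were dosed with chemical and tPA biomarker levels measured by ELISA 24 hours later. Activity was fitted bidirectionally against DMSO as negative control and baseline.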
# [2] = read-out: Interleukin-8 (IL8), CXCL8 (gene 3576); test: BSK_CASM3C_IL8: BioMAP Diversity Plus: CASM3C Assay for Interleukin-8 (IL8) Biomarker Activity (AID 2283042); conditions: primary human coronary artery smooth muscle cells; actives raise or lower the signal;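 note: IL-8 protein level quantified by ELISA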
# [3] = read-out: Human Leukocyte Antigen - DR isotype (HLADR), HLA-DRA (gene 3122); test: BSK_CASM3C_HLADR: BioMAP Diversity Plus: CASM3C Assay for Human Leukocyte Antigen - DR isotype (HLADR) Biomarker Activity (AID 2283043); conditions: primary human coronary artery smooth muscle cells; actives raise or lower the signal;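 note: cell-surface HLA-DR protein level quantified by ELISA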
# [4] = read-out: Macrophage colony-stimulating factor (MCSF), CSF1 (gene 1435); test: BSK_CASM3C_MCSF: BioMAP Diversity Plus: CASM3C Assay for Macrophage colony-stimulating factor (MCSF) Biomarker Activity (AID 2283044); conditions: primary human coronary artery smooth muscle cells; actives raise or lower the signal;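 note: M-CSF protein amount quantified by ELISA after 24 h exposure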
# [5] = read-out: Low-density lipoprotein receptor (LDLR), LDLR (gene 3949); test: BSK_CASM3C_LDLR: BioMAP Diversity Plus: CASM3C Assay for Low-density lipoprotein receptor (LDLR) Biomarker Activity (AID 2283045); conditions: primary human coronary artery smooth muscle cells; actives raise or lower the signal;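 note: LDLR protein level on the cell surface quantified by ELISA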
# [6] = read-out: Monocyte Chemoattractant Protein-1 (MCP1), CCL2 (gene 6347); test: BSK_CASM3C_MCP1: BioMAP Diversity Plus: CASM3C Assay for Monocyte Chemoattractant Protein-1 (MCP1) Biomarker Activity (AID 2283046); conditions: primary human coronary artery smooth muscle cells; actives raise or lower the signal;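 note: MCP-1 level quantified by ELISA 24 h after dosing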
# [7] = BSK_CASM3C_Proliferation: Cell Proliferation Assessment in the BioMAP Diversity Plus: CASM3C Assay (AID 2283047); conditions: primary human coronary artery smooth muscle cells;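 note: sulforhodamine B total protein stain as relative cell number at 560 nm; sub-confluent cells exposed 48 h before staining; fitted both ways against DMSO so gain or loss of cell number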
# [8] = read-out: Monokine induced gamma interferon (MIG), CXCL9 (gene 4283); test: BSK_CASM3C_MIG: BioMAP Diversity Plus: CASM3C Assay for Monokine induced gamma interferon (MIG) Biomarker Activity (AID 2283048); conditions: primary human coronary artery smooth muscle cells; actives raise or lower the signal;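 note: MIG protein level measured by ELISA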
# [9] = read-out: serum amyloid A (SAA), SAA1 (gene 6288); test: BSK_CASM3C_SAA: BioMAP Diversity Plus: CASM3C Assay for serum amyloid A (SAA) Biomarker Activity (AID 2283049); conditions: primary human coronary artery smooth muscle cells; actives raise or lower the signal;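 note: SAA protein level quantified by ELISA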
# [10] = BSK_CASM3C_SRB: Viability Assessment in the BioMAP Diversity Plus: CASM3C Assay (AID 2283050); conditions: primary human coronary artery smooth muscle cells;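 note: total protein by SRB staining as cytotoxicity measure in parallel cultures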
# [11] = read-out: Thrombomodulin, THBD (gene 7056); test: BSK_CASM3C_Thrombomodulin: BioMAP Diversity Plus: CASM3C Assay for Thrombomodulin Biomarker Activity (AID 2283051); conditions: primary human coronary artery smooth muscle cells; actives raise or lower the signal;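 note: thrombomodulin protein level measured by ELISA 24 h after dosing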
# [12] = read-out: Tissue Factor, F3 (gene 2152); test: BSK_CASM3C_TissueFactor: BioMAP Diversity Plus: CASM3C Assay for Tissue Factor Biomarker Activity (AID 2283052); conditions: primary human coronary artery smooth muscle cells; actives raise or lower the signal;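 note: cell surface tissue factor protein level read by ELISA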
# [13] = read-out: Interferon-gamma inducible Protein 10 (IP10), CXCL10 (gene 3627); test: BSK_hDFCGF_IP10: BioMAP Diversity Plus: hDFCGF Assay for Interferon-gamma inducible Protein 10 (IP10) Biomarker Activity (AID 2283053); conditions: primary human foreskin fibroblasts; actives raise or lower the signal
# How it was run: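 Human foreskin fibroblast primary cells (hDFCGF system) were dosed with chemical and assayed at 24 h; IP-10 measured by ELISA. Activity fitted bidirectionally relative to DMSO negative control as baseline.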
# [14] = read-out: Urokinase-type plasminogen activator receptor (uPAR), PLAUR (gene 5329); test: BSK_CASM3C_uPAR: BioMAP Diversity Plus: CASM3C Assay for Urokinase-type plasminogen activator receptor (uPAR) Biomarker Activity (AID 2283054); conditions: primary human coronary artery smooth muscle cells; actives raise or lower the signal;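 note: cell-surface uPAR protein level quantified by ELISA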
# [15] = read-out: Vascular cell adhesion molecule 1 (VCAM1), VCAM1 (gene 7412); test: BSK_CASM3C_VCAM1: BioMAP Diversity Plus: CASM3C Assay for Vascular cell adhesion molecule 1 (VCAM1) Biomarker Activity (AID 2283055); conditions: primary human coronary artery smooth muscle cells; actives raise or lower the signal;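 note: VCAM-1 protein level quantified by ELISA on the cells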
# [16] = read-out: Collagen III, COL3A1 (gene 1281); test: BSK_hDFCGF_CollagenIII: BioMAP Diversity Plus: hDFCGF Assay for Collagen III Biomarker Activity (AID 2283056); conditions: primary human foreskin fibroblasts; actives raise or lower the signal
# How it was run: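 hDFCGF primary human dermal fibroblasts; 24 h chemical exposure; collagen III by ELISA; bidirectional curve fit vs DMSO baseline (gain or loss of signal).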
# [17] = read-out: Epidermal growth factor receptor (EGFR), EGFR (gene 1956); test: BSK_hDFCGF_EGFR: BioMAP Diversity Plus: hDFCGF Assay for Epidermal growth factor receptor (EGFR) Biomarker Activity (AID 2283057); conditions: primary human foreskin fibroblasts; actives raise or lower the signal
# How it was run: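 Primary human foreskin fibroblasts were exposed to compound for 24 h, after which cell-surface EGFR was quantified by ELISA. Activity was fitted bidirectionally against the DMSO negative control as baseline.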
# [18] = read-out: Interleukin-8 (IL8), CXCL8 (gene 3576); test: BSK_hDFCGF_IL8: BioMAP Diversity Plus: hDFCGF Assay for Interleukin-8 (IL8) Biomarker Activity (AID 2283058); conditions: primary human foreskin fibroblasts; actives raise or lower the signal
# How it was run: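 ELISA read-out of IL-8 from primary human foreskin fibroblast cultures taken 24 h after dosing; values are bidirectional fits relative to DMSO vehicle.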
# [19] = BSK_hDFCGF_Proliferation: Cell Proliferation Assessment in the BioMAP Diversity Plus: hDFCGF Assay (AID 2283059); conditions: primary human foreskin fibroblasts;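 note: curves fitted for both rise and fall of signal versus DMSO baseline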
# How it was run: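 Primary human foreskin fibroblasts, sub-confluent; […]; 10% TCA fix, 0.1% SRB stain, A560 total protein. Gain/loss fitted bidirectionally vs DMSO control.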
# [20] = read-out: Macrophage colony-stimulating factor (MCSF), CSF1 (gene 1435); test: BSK_hDFCGF_MCSF: BioMAP Diversity Plus: hDFCGF Assay for Macrophage colony-stimulating factor (MCSF) Biomarker Activity (AID 2283060); conditions: primary human foreskin fibroblasts; actives raise or lower the signal
# How it was run: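 ELISA read-out of M-CSF in human dermal foreskin fibroblast cultures, 24 h after chemical dosing; gain or loss of signal fitted bidirectionally relative to DMSO baseline.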
compound,measurement,setting,value
Cc1cc(CCN2CCN(c3nsc4ccccc34)CC2)cc2c1NC(=O)CC2(C)C,AC50,[1],25.8 µM (active)
same,AC50,[2],35.4 µM (active)
same,AC50,[3],28.5 µM (active)
same,AC50,[4],36.1 µM (active)
same,AC50,[5],33.4 µM (active)
same,AC50,[6],37.1 µM (active)
same,AC50,[7],29.8 µM (active)
same,AC50,[8],37.1 µM (active)
same,AC50,[9],31.5 µM (active)
same,AC50,[10],36.5 µM (active)
same,AC50,[11],33.9 µM (active)
same,AC50,[12],29.6 µM (active)
same,AC50,[13],11.5 µM (active)
same,AC50,[14],31.1 µM (active)
same,AC50,[15],29.4 µM (active)
same,AC50,[16],9.12 µM (active)
same,outcome,[17],inactive
same,AC50,[18],11.3 µM (active)
same,AC50,[19],7.83 µM (active)
same,AC50,[20],10.8 µM (active)
CC[C@H](c1ccc(O)cc1)[C@@H](CC)c1ccc(O)cc1,AC50,[1],27.5 µM (active)
same,outcome,[2],inactive
same,outcome,[3],inactive
same,outcome,[4],inactive
same,outcome,[5],inactive
same,outcome,[6],inactive
same,AC50,[7],20 µM (active)
same,outcome,[8],inactive
same,outcome,[9],inactive
same,outcome,[10],inactive
same,outcome,[11],inactive
same,outcome,[12],inactive
same,AC50,[13],24.1 µM (active)
same,outcome,[14],inactive
same,AC50,[15],27.4 µM (active)
same,AC50,[16],15.1 µM (active)
same,outcome,[17],inactive
same,AC50,[18],37.8 µM (active)
same,AC50,[19],18.8 µM (active)
same,AC50,[20],29.7 µM (active)
O=[N+]([O-])c1ccc(O)cc1,outcome,[1],inactive
same,outcome,[2],inactive
same,outcome,[3],inactive
same,outcome,[4],inactive
same,outcome,[5],inactive
same,outcome,[6],inactive
same,outcome,[7],inactive
same,outcome,[8],inactive
same,outcome,[9],inactive
same,outcome,[10],inactive
same,outcome,[11],inactive
same,outcome,[12],inactive
same,outcome,[13],inactive
same,outcome,[14],inactive
same,outcome,[15],inactive
same,outcome,[16],inactive
same,outcome,[17],inactive
same,outcome,[18],inactive
same,outcome,[19],inactive
same,outcome,[20],inactive
CCCCCCC(=O)O,outcome,[1],inactive
same,outcome,[2],inactive
same,outcome,[3],inactive
same,outcome,[4],inactive
same,outcome,[5],inactive
same,outcome,[6],inactive
same,outcome,[7],inactive
same,outcome,[8],inactive
same,outcome,[9],inactive
same,outcome,[10],inactive
same,outcome,[11],inactive
same,outcome,[12],inactive
same,outcome,[13],inactive
same,outcome,[14],inactive
same,outcome,[15],inactive
same,outcome,[16],inactive
same,outcome,[17],inactive
same,outcome,[18],inactive
same,outcome,[19],inactive
same,outcome,[20],inactive
CCC(=C(c1ccc(O)cc1)c1ccc(OCCN(C)C)cc1)c1ccccc1,AC50,[1],8.8 µM (active)
same,AC50,[2],24.4 µM (active)
same,AC50,[3],17.4 µM (active)
same,AC50,[4],18.4 µM (active)
same,AC50,[5],22.7 µM (active)
same,AC50,[6],24 µM (active)
same,AC50,[7],9.11 µM (active)
same,AC50,[8],24.8 µM (active)
same,AC50,[9],22.8 µM (active)
same,AC50,[10],22.2 µM (active)
same,outcome,[11],inactive
same,AC50,[12],15.8 µM (active)
same,AC50,[13],10.5 µM (active)
same,AC50,[14],20.3 µM (active)
same,AC50,[15],22.3 µM (active)
same,AC50,[16],7.58 µM (active)
same,outcome,[17],inactive
same,AC50,[18],12.8 µM (active)
same,AC50,[19],4.77 µM (active)
same,AC50,[20],10.2 µM (active)
C=C(C)C(=O)OCCC(F)(F)C(F)(F)C(F)(F)C(F)(F)C(F)(F)C(F)(F)F,AC50,[1],3.97 µM (active)
same,outcome,[1],inactive
same,outcome,[2],inactive
same,AC50,[3],20 µM (active)
same,outcome,[3],inactive
same,outcome,[4],inactive
same,AC50,[5],12.1 µM (active)
same,outcome,[5],inactive
same,outcome,[6],inactive
same,AC50,[7],13.5 µM (active)
same,outcome,[7],inactive
same,outcome,[8],inactive
same,outcome,[9],inactive
same,outcome,[10],inactive
same,outcome,[11],inactive
same,outcome,[12],inactive
same,outcome,[13],inactive
same,outcome,[14],inactive
same,outcome,[15],inactive
same,outcome,[16],inactive
same,outcome,[17],inactive
same,outcome,[18],inactive
same,AC50,[19],13.8 µM (active)
same,outcome,[19],inactive
same,AC50,[20],23.2 µM (active)
same,outcome,[20],inactive
